Source: PubChem BioAssay (NCI)
This is part of a sample that, as a whole, favours compounds with a hit. Of some 83,000 tested, about 20% had one in any assay.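 Note: values are percent growth. 100 is the growth of untreated cells, values between 100 and 0 indicate rising inhibition; between -100 and 0 indicates cell death.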 Values without a mark were called inactive. Calls of active or inactive are those of the source. The calls were made as follows: active = growth percent below 10; inactive = the rest.

Tests used:
Experiment in all cases: NCI-60 one-dose screen, 48 h (100 = growth as untreated, 0 = no growth, -100 = all killed)
Settings in all cases: 10 µM unless noted
NCI-H23 lung = system: NCI-H23 lung
NCI-H226 lung = system: NCI-H226 lung
NCI-H322M lung = system: NCI-H322M lung
HOP-62 NSCLC = system: HOP-62 NSCLC
NCI-H460 lung = system: NCI-H460 lung
HOP-92 NSCLC = system: HOP-92 NSCLC
NCI-H522 lung = system: NCI-H522 lung
A549/ATCC NSCLC = system: A549/ATCC NSCLC
786-0 renal = system: 786-0 renal
COLO 205 colon = system: COLO 205 colon
DU-145 prostate = system: DU-145 prostate
K-562 leukemia = system: K-562 leukemia
MALME-3M melanoma = system: MALME-3M melanoma
MDA-MB-231 breast = system: MDA-MB-231 breast
RXF 393 renal = system: RXF 393 renal
SF-268 CNS = system: SF-268 CNS
SF-295 CNS = system: SF-295 CNS
SF-539 CNS = system: SF-539 CNS
UACC-257 melanoma = system: UACC-257 melanoma
M14 melanoma = system: M14 melanoma

[Cl][Hg][c]1cc[c]([Hg][Cl])o1
growth (NCI-H23 lung): 63.5% | growth (NCI-H226 lung): 99.1% | growth (NCI-H322M lung): 96.9% | growth (HOP-62 NSCLC): 72.9% | growth (NCI-H460 lung): 68.6% | growth (HOP-92 NSCLC): -29.1% (active) | growth (NCI-H522 lung): 2.99% (active) | growth (A549/ATCC NSCLC): 88.4% | growth (786-0 renal): -74.8% (active) | growth (COLO 205 colon): 6.94% (active) | growth (DU-145 prostate): 70.6% | growth (K-562 leukemia): 7.68% (active) | growth (MALME-3M melanoma): -51.6% (active) | growth (MDA-MB-231 breast): 22.7% | growth (RXF 393 renal): 62.1% | growth (SF-268 CNS): 51.3% | growth (SF-295 CNS): 93.4% | growth (SF-539 CNS): 75% | growth (UACC-257 melanoma): 65.5% | growth (M14 melanoma): 14.8%

NC(=O)CNc1ccc([As]=[As]c2ccc(NCC(N)=O)cc2)cc1 (stereo not given)
growth (NCI-H23 lung): 62.2% | growth (NCI-H226 lung): 49.4% | growth (NCI-H322M lung): 83.5% | growth (HOP-62 NSCLC): 94% | growth (NCI-H460 lung): 83.2% | growth (HOP-92 NSCLC): 63.6% | growth (NCI-H522 lung): 2.53% (active) | growth (A549/ATCC NSCLC): 81% | growth (786-0 renal): 29.7% | growth (COLO 205 colon): 76.8% | growth (DU-145 prostate): 60.3% | growth (K-562 leukemia): 19% | growth (MALME-3M melanoma): 47.2% | growth (MDA-MB-231 breast): 30% | growth (RXF 393 renal): 32.1% | growth (SF-268 CNS): 24.6% | growth (SF-295 CNS): 94% | growth (SF-539 CNS): 0.244% (active) | growth (UACC-257 melanoma): 37.2% | growth (M14 melanoma): 57.7%

CC[C@H](C)[C@H](NC(=O)[C@H]1CCCCN1C)C(=O)N(C)[C@H](C[C@@H](O)c1nc(C(=O)N[C@@H](Cc2ccccc2)C[C@H](C)C(=O)O)cs1)C(C)C
growth (NCI-H23 lung): 94.8% | growth (NCI-H226 lung): 99% | growth (NCI-H322M lung): 105% | growth (HOP-62 NSCLC): 82.4% | growth (NCI-H460 lung): 95.6% | growth (HOP-92 NSCLC): 57.8% | growth (NCI-H522 lung): -18% (active) | growth (A549/ATCC NSCLC): 87.1% | growth (786-0 renal): 90.2% | growth (COLO 205 colon): 83.6% | growth (DU-145 prostate): 112% | growth (K-562 leukemia): 42.1% | growth (MALME-3M melanoma): 77.6% | growth (MDA-MB-231 breast): 95.2% | growth (RXF 393 renal): 96.9% | growth (SF-268 CNS): 88.2% | growth (SF-295 CNS): 90.6% | growth (SF-539 CNS): 83.6% | growth (UACC-257 melanoma): 76.1% | growth (M14 melanoma): 64.5%

CC(C)(C)C(=O)OCOP(=O)(OCOC(=O)C(C)(C)C)C1CCCN(O)C1=O (stereo not given)
growth (NCI-H23 lung): -13.4% (active) | growth (NCI-H226 lung): -1.39% (active) | growth (NCI-H322M lung): 14.7% | growth (HOP-62 NSCLC): 18.2% | growth (NCI-H460 lung): 1.85% (active) | growth (HOP-92 NSCLC): 7.23% (active) | growth (NCI-H522 lung): -7.58% (active) | growth (A549/ATCC NSCLC): 10.8% | growth (786-0 renal): 12.4% | growth (COLO 205 colon): -16.8% (active) | growth (DU-145 prostate): 20% | growth (K-562 leukemia): 8.42% (active) | growth (MALME-3M melanoma): 12.3% | growth (MDA-MB-231 breast): 5.67% (active) | growth (RXF 393 renal): -9.35% (active) | growth (SF-268 CNS): 4.35% (active) | growth (SF-295 CNS): 54% | growth (SF-539 CNS): 27.4% | growth (UACC-257 melanoma): 18.9% | growth (M14 melanoma): 26.6%

CN1CC(CNC(=O)OCc2ccccc2)CC2c3cccc4c3c(cn4C)CC21 (stereo not given)
growth (NCI-H23 lung): 71.6% | growth (NCI-H226 lung): 78% | growth (NCI-H322M lung): 82.9% | growth (HOP-62 NSCLC): 35.2% | growth (NCI-H460 lung): 40.4% | growth (HOP-92 NSCLC): 29.5% | growth (NCI-H522 lung): 60.5% | growth (A549/ATCC NSCLC): 45.5% | growth (786-0 renal): 42.8% | growth (COLO 205 colon): -72.5% (active) | growth (DU-145 prostate): 56.8% | growth (K-562 leukemia): 3.66% (active) | growth (MALME-3M melanoma): -16% (active) | growth (MDA-MB-231 breast): 27.3% | growth (RXF 393 renal): 8.6% (active) | growth (SF-268 CNS): 59% | growth (SF-295 CNS): 25.8% | growth (SF-539 CNS): 28.6% | growth (UACC-257 melanoma): -60.4% (active) | growth (M14 melanoma): -58% (active)

CC1=C2[C@@H](CC1)[C@]1(C)O[C@@](C(C)C)(C[C@H]1O)[C@H]2OC(=O)C1CC1c1ccccc1 (stereo not given in full)
growth (NCI-H23 lung): 102% | growth (NCI-H226 lung): 75.6% | growth (NCI-H322M lung): 109% | growth (HOP-62 NSCLC): 81.7% | growth (NCI-H460 lung): 102% | growth (HOP-92 NSCLC): 73.3% | growth (NCI-H522 lung): 72.7% | growth (A549/ATCC NSCLC): 76.5% | growth (786-0 renal): 97.9% | growth (COLO 205 colon): 90.5% | growth (DU-145 prostate): 106% | growth (K-562 leukemia): 84.6% | growth (MALME-3M melanoma): 92.2% | growth (MDA-MB-231 breast): 78.2% | growth (RXF 393 renal): 99.4% | growth (SF-268 CNS): 86.1% | growth (SF-295 CNS): 92.1% | growth (SF-539 CNS): 94.6% | growth (UACC-257 melanoma): 103% | growth (M14 melanoma): 90.9%

c1ccc(CSC(c2ccccc2)c2ccccc2)cc1
growth (NCI-H23 lung): 101% | growth (NCI-H226 lung): 111% | growth (NCI-H322M lung): 119% | growth (HOP-62 NSCLC): 116% | growth (NCI-H460 lung): 105% | growth (HOP-92 NSCLC): 76.2% | growth (NCI-H522 lung): 97.6% | growth (A549/ATCC NSCLC): 103% | growth (786-0 renal): 91.3% | growth (COLO 205 colon): 101% | growth (DU-145 prostate): 121% | growth (K-562 leukemia): 105% | growth (MALME-3M melanoma): 110% | growth (MDA-MB-231 breast): 119% | growth (RXF 393 renal): 119% | growth (SF-268 CNS): 112% | growth (SF-295 CNS): 114% | growth (SF-539 CNS): 105% | growth (UACC-257 melanoma): 105% | growth (M14 melanoma): 99.1%
